The values that follow come from the supplement of paper PMC9950053.

Where a name gives a salt, the structure may show the parent alone.

The assay has as its system Danio rerio larvae (5 dpf). Put plainly: combined optomotor response (time in upper well half, down vs up moving lines, periods 7-14) minus DMSO control (percentage points); higher = stronger optomotor response than DMSO larvae. The note with it: 10 µM; exposure time: 3 h pre-incubation + 3 h imaging.
Take `COc1cccc2c1C(=O)c1c(O)c3c(c(O)c1C2=O)C[C@@](O)(C(=O)CO)C[C@@H]3O[C@H]1C[C@H](N)[C@H](O)[C@H](C)O1` [Doxorubicin hydrochloride]: the combined optomotor response was -1.96. In the case of `CCCN(CCC)S(=O)(=O)c1ccc(C(=O)O)cc1` [Probenecid] it was 4.87. Regarding `CC1(C)O[C@@H]2[C@@H](CO[C@@]3(COS(N)(=O)=O)OC(C)(C)O[C@@H]23)O1` [Topiramate], the combined optomotor response was -3.96. Turning to `Nc1nc(F)nc2c1ncn2[C@@H]1O[C@H](CO)[C@@H](O)[C@@H]1O` [Fludarabine], the combined optomotor response is -1.67. As for `CC(C)c1nc(CN(C)C(=O)N[C@H](C(=O)N[C@@H](Cc2ccccc2)C[C@H](O)[C@H](Cc2ccccc2)NC(=O)OCc2cncs2)C(C)C)cs1` [Ritonavir], the figure is 3.14; as for `CC(C)C(=O)Nc1ccc([N+](=O)[O-])c(C(F)(F)F)c1` [Flutamide], -12.4. As for `Clc1ccccc1C(c1ccccc1)(c1ccccc1)n1ccnc1` [Clotrimazole], the figure is -7.18.

For the molecule `CN1CC[C@@H](NC(=O)Nc2ccc(C#N)cc2)C[C@@H]1c1nc2ccccc2[nH]1`, the combined optomotor response was -1.72. As for `NS(=O)(=O)Cc1noc2ccccc12` [Zonisamide], the figure is 7. In the case of `CCCCCCCCc1ccc(CCC(N)(CO)CO)cc1` it was -4.85; in that of `COC(=O)C1=C(C)NC(C)=C(C(=O)OC(C)C)C1c1cccc2nonc12` (centres undefined) [Isradipine], -14.7. Regarding `Brc1c(NC2=NCCN2)ccc2nccnc12`, the combined optomotor response was determined as 5.01. On to `Cc1nc(-c2ccc(OCC(C)C)c(C#N)c2)sc1C(=O)O` [Febuxostat], for which the combined optomotor response amounted to 1.46. For `OCCN(CCO)c1nc(N2CCCCC2)c2nc(N(CCO)CCO)nc(N3CCCCC3)c2n1` [Dipyridamole], the combined optomotor response is -1.19. As for `C=CC(=O)N1CCC[C@@H](n2nc(-c3ccc(Oc4ccccc4)cc3)c3c(N)ncnc32)C1` [Ibrutinib], the figure is 5.02. In the case of `COc1ccccc1OCCNCC(O)COc1cccc2[nH]c3ccccc3c12` (centres undefined) [Carvedilol] it was -1.8; in that of `CC(=O)Oc1ccccc1C(=O)O` [Aspirin], -1.47. Take `CNC(=O)c1ccccc1Sc1ccc2c(/C=C/c3ccccn3)n[nH]c2c1` [Axitinib]: the combined optomotor response came to 3.98.

In the case of `CCOC(=O)[C@H](CCc1ccccc1)N[C@@H](C)C(=O)N1[C@H](C(=O)O)C[C@@H]2CCC[C@@H]21` [Ramipril], the combined optomotor response was found to be 3.49. In the case of `COc1ccc([C@@H]2Sc3ccccc3N(CCN(C)C)C(=O)[C@@H]2OC(C)=O)cc1` [Diltiazem hydrochloride] it was 1.37; in that of `CN(C)CCC[C@@]1(c2ccc(F)cc2)OCc2cc(C#N)ccc21` [Escitalopram oxalate], -0.7; in that of `NC(=O)c1ncn([C@@H]2O[C@H](CO)[C@@H](O)[C@H]2O)n1` [Ribavirin], 5.43. As for `Cc1ccccc1C(=O)Nc1ccc(C(=O)N2CCCC(O)c3cc(Cl)ccc32)c(C)c1` (centres undefined) [Tolvaptan], the figure is 4.13; as for `Nc1nc2[nH]cc(CCc3ccc(C(=O)N[C@@H](CCC(=O)O)C(=O)O)cc3)c2c(=O)[nH]1` [Pemetrexed], 1.31. As to `C#C[C@]1(O)CC[C@H]2[C@@H]3CCC4=CC(=O)CC[C@@H]4[C@H]3CC[C@@]21CC` [Levonorgestrel], the combined optomotor response was 6.62. As for `Cc1ccc(-c2cc(C(F)(F)F)nn2-c2ccc(S(N)(=O)=O)cc2)cc1` [Celecoxib], the figure is 0.0816; as for `CCN(Cc1ccncc1)C(=O)C(CO)c1ccccc1` (centres undefined) [Tropicamide], 0.19; as for `Nc1ccn([C@@H]2O[C@H](CO)[C@@H](O)C2(F)F)c(=O)n1` [Gemcitabine hydrochloride], 1.86. As for `COCCCOc1cc(C[C@@H](C[C@H](N)[C@@H](O)C[C@H](C(=O)NCC(C)(C)C(N)=O)C(C)C)C(C)C)ccc1OC` [Aliskiren hemifumarate], the combined optomotor response was 1.73. In the case of `Nc1ncn([C@@H]2O[C@H](CO)[C@@H](O)[C@H]2O)c(=O)n1` [5-Azacytidine] it was 3.71; in that of `Cc1nc(Nc2ncc(C(=O)Nc3c(C)cccc3Cl)s2)cc(N2CCN(CCO)CC2)n1` [Dasatinib], -2.04; in that of `CCOc1ccccc1OCCN[C@H](C)Cc1ccc(OC)c(S(N)(=O)=O)c1` [Tamsulosin hydrochloride], 4.93.

Regarding `Nc1cccc2c1CN(C1CCC(=O)NC1=O)C2=O` (centres undefined) [Lenalidomide], the combined optomotor response was found to be 1.12.

In the case of `Nc1cc(N2CCCCC2)nc(N)[n+]1[O-]` [Minoxidil], the combined optomotor response is -1.34.
